Data from PubChem BioAssay (NCATS).
Records with an inconclusive call do not appear. The source made the active and inactive calls. Calls come from the whole dose curve.

Assay: qHTS Assay for Lipid Storage Modulators (AID 1519); for activity change, negative = inhibition: % is set by controls: 0 for no effect and ±100 for the full control effect
Conditions: Drosophila S3 cells, BODIPY lipid droplet/cell ratio, laser cytometry, cells loaded with oleic acid
Source text: NIH Molecular Libraries Probe Production Centers Network [MLPCN]
NIH Chemical Genomics Center [NCGC]
Assay Submitter (PI): Beller, Mathias; Max-Planck-Institut fur Biophysikalische Chemie
NCGC Assay Overview: Storing lipids as a reservoir for energy or the anabolism of elementary metabolites is a common feature of probably all cells and is conserved from bacteria to humans. The universal cellular lipid storage organelle is the so-called lipid storage droplet (LD). Although ubiquitous, LDs share a simple structure composed of a hydrophobic core that harbors the storage lipids, which is shielded by a droplet-specific phospholipid monolayer to which proteins are attached. The current model of LD biogenesis involves an incorporation of the lipid core into the membrane leaflets of the endoplasmic reticulum (ER) followed by a subsequent budding-like maturation of a LD, which ultimately pinches off. Once released, LD volume can increase by localized lipogenesis or fusion of existing droplets. Storage lipids are re-mobilized enzymatically by lipase activity. Lipase regulation in the adipocyte is heavily studied and involves multiple components including catecholamine signaling, the LD-associated proteins Perilipin and comparative gene identification-58 (CGI-58) and at least two lipases named hormone sensitive lipase (HSL) and adipocyte triglyceride lipase (ATGL). LD regulation outside of the adipocyte is poorly understood and only few components are known. However, there is an urgent need to learn more about ectopic fat depots as mislocalized storage of lipids, for example in the liver or muscle, is an eminent health problem associated with insulin resistance or the metabolic syndrome. We developed a laser-scanning cytometer assay to enable 1,536-well screening and combined the results of the small molecules screen with an RNAi database based on lipid storage.
NCGC Assay Protocol Summary:
We dispensed 4 uL of cells at 1.25 x 10^6 cells/mL into LoBase Aurora COC 1,536-well plates (black walled, clear bottom) with a bottle-valve solenoid-based dispenser (Aurora) to obtain 5,000 cells/well. Triacsin C (Sigma-Aldrich T-4540), an inhibitor of long-chain fatty acyl CoA synthetase that blocks synthesis of triglycerides, was used as a positive control for lipid under-storage. A total of 23 nL of compound solution of different concentrations were transferred to the assay plates using a Kalypsys pin tool equipped with a 1,536-pin array containing 10-nL slotted pins (FP1S10, 0.457-mm diameter, 50.8 mm long; V&P Scientific). One microliter of oleic acid (400 uM) was added, and the plate was lidded with stainless steel rubber gasket lined lids containing pinholes. […] Fluorescence was detected by excitation of the fluorophores with a 488-nm laser on an Acumen Explorer (TTP Lab Tech). The total intensity in channel 1 (500-530 nm) reflected lipid droplet accumulation. […] The ratio of the total intensity in PMT channel 1 over total intensity of channel 3 was also calculated. Percent activity was computed relative to an internal control (100% inhibited lipid droplet deposition due to the presence of 20 uM Triacsin C), which was added to 32 wells/plate.

[1] = measured here: cell count channel max response
[2] = measured here: lipid channel max response

| Compound | activity change, negative = inhibition (at 25.7 µM (top of the series)) | max response [1] | max response [2] | activity change, negative = inhibition (at 57.5 µM (top of the series)) |
| --- | --- | --- | --- | --- |
| O=S(=O)(O)c1cc(O)ccc1O | 1.28% (inactive) | 11.8% | 12.6% | – |
| CCC(=O)O[C@@](Cc1ccccc1)(c1ccccc1)[C@@H](C)CN(C)C | -2.5% (inactive) | -5.05% | -7.97% | – |
| CN1C2CCC1CC(OC(c1ccccc1)c1ccc(Cl)cc1)C2 (configuration not stated) | – | -27.9% | -25.4% | 0.923% (inactive) |
| C=CCN1C[C@@H](C)N([C@H](c2ccc(C(=O)N(CC)CC)cc2)c2cccc(OC)c2)C[C@@H]1C | – | -2.68% | 0% | 2.23% (inactive) |
| O=C1CCO1 | – | 8.02% | 16.6% | 5.6% (inactive) |
| NC(Cc1ccc(N(CCCl)CCCl)cc1)C(=O)O (configuration not stated) | – | 17.5% | 28.4% | 5.85% (inactive) |
| NCC(CP(=O)(O)O)c1ccc(Cl)cc1 (configuration not stated) | – | -42.3% | -42.6% | -3.32% (inactive) |
| CCCn1c(C)c(C(=O)c2ccc3ccccc3c2)c2ccccc21 | – | 17.8% | 16.6% | -0.784% (inactive) |
| Cc1[nH]c2ccc(O)cc2c1CCN | – | -4.56% | -4.28% | -0.216% (inactive) |
| NC(=O)COc1c(F)cc(SCCNS(=O)(=O)c2ccccc2)cc1F | – | 1.68% | -0.0137% | -2.33% (inactive) |
| Cc1o[nH]c(=O)c1CC(N)C(=O)O (configuration not stated) | – | -21.1% | -19% | 0.836% (inactive) |
| CCCN(CCC)CCc1ccc(O)c(O)c1 | – | -7.51% | -5.97% | -0.321% (inactive) |
| NNC(N)=O | – | -7.78% | -7.06% | 1.16% (inactive) |
| CC(=O)c1c(O)c(C)c(O)c(Cc2c(O)c3c(c(C(=O)/C=C/c4ccccc4)c2O)OC(C)(C)C=C3)c1O | – | 24.5% | 25.8% | 1.99% (inactive) |
